Each structure is given as a SMILES string.

The test system of one experiment is Human papillomavirus type 1a E7 protein (residues 1-88). In words: HPV1a E7 small-molecule binders, primary screen, biochemical, small-molecule microarray, residues 1-88, 635 nm (AID 1129). Conditions: small-molecule microarray binding, fluorescence 635 nm; higher = more signal.
Regarding `Cc1ccc(S(=O)(=O)N[C@@H]2COC(=O)[C@H](C)COC(=O)CC=C[C@H]2C)cc1`, the composite z-score is -0.0268.

With `C=CC[C@@H]1C=C[C@H](ON=C2c3cc(OC)ccc3O[C@H](c3cccc(OC)c3)[C@H]2O)[C@@H](CO)O1`, the composite z-score was -0.133.

For the compound `C=CCC(OC(C)=O)[C@@H]1[C@@H](N(Cc2cc3ccccc3o2)C(=O)Cc2ccc(F)cc2)c2cc(OCCCO)ccc2N1C(=O)Cc1ccc(OC)cc1` (stereo partly specified), the composite z-score was -1.14.

For the compound `CCOC(=O)[C@H](CC(C)C)NC(=O)CCC1CC(OC(=O)NCCc2ccc(F)cc2)CC2(CCCC(COC(=O)NCc3ccccc3)O2)O1` (stereo partly specified), the composite z-score is 1.17.

`O=C1[C@H]2[C@H]3[C@H](O)[C@H](O)CC(=NOC[C@@H](O)COCc4ccco4)[C@H]3CC[C@H]2C(=O)N1Cc1ccc2c(c1)OCO2`: the composite z-score was -0.413.

Turning to `CC(CCC(=O)OC[C@H]1O[C@H](C#Cc2ccccc2)C=C[C@@H]1Oc1ccc(C)cc1)=NOC[C@@H](O)[C@H]1O[C@@H]2OC(C)(C)O[C@@H]2[C@H]1O`, the composite z-score was -0.106.

The compound `CC(C)(C)N1CC=CC23O[C@@H]4C=CCCOC(=O)C4[C@H]2C(=O)N(CCCCCO)[C@@H]3C1=O` (stereo partly specified) displayed a composite z-score of 0.233.

In the case of `CCc1cc2c(nc1CC)CCN(CCC(C)=NO[C@@H](C)c1cc(-c3c(C)cc(C)cc3C)no1)C2`, the composite z-score was -0.22.

`CC(C)CON=C1C[C@@H](O)[C@@H](O)[C@@H]2[C@@H]3C(=O)N(Cc4ccccc4)C(=O)[C@@H]3CC[C@@H]12` registered a composite z-score of 0.633.

Take `COCCCNC(=O)[C@@]1(C)c2ccccc2C(=O)N(Cc2ccc(OC(F)(F)F)cc2)[C@H]1c1ccc(CO)cc1`: the composite z-score was -1.52.

`O=C1C2=CC[C@H]3C(=O)N(Cc4ccc5c(c4)OCO5)C(=O)[C@H]3[C@H]2[C@H](O)[C@@H]2O[C@H]12`: the composite z-score amounted to 0.383.

In the case of `COc1ccc(O[C@H]2C=C[C@@H](c3ccccc3)O[C@@H]2COC(=O)CCC(C)=NOC(C)CN2CCCCc3nc(C)c(C)cc32)cc1` (stereo partly specified), the composite z-score is -0.303.

As for `CC(CCN1CCCCc2nc(C)c(C)cc21)=NOC(C)CN1CCCCc2nc(C)c(C)cc21` (stereo unspecified), the composite z-score worked out at 1.2.

Take `O=C1[C@H]2[C@H]3[C@H](O)[C@H](O)CC(=NOCc4ccccc4)[C@@H]3CC[C@H]2C(=O)N1C1CCCCC1`: the composite z-score was -0.0419.

Take `COc1ccc([Si](C)(C)[C@@H]2[C@@H](CCO)O[C@]3(C(=O)N(Cc4ccc(NC(C)=O)cc4)c4ccccc43)[C@H]2C)cc1`: the composite z-score amounted to 1.22.

For `Cc1cc2c(c(=O)o1)[C@H](O)[C@H]1O[C@H]1C2=O`, the composite z-score was -1.07.

For `O=C1[C@H]2[C@H]3[C@H](O)[C@H](O)CC(=NOC[C@@H](O)COCc4ccco4)[C@H]3CC[C@H]2C(=O)N1C1CCCCC1`, the composite z-score was -0.476.

Compound `[N-]=[N+]=Nc1ccccc1C[C@@]1(C(N)=O)N=C(c2ccc(OCCCO)cc2)O[C@@H]1c1ccccc1` returned a composite z-score of 1.02.

For `CCOC(=O)NN=C1C[C@@H](O)[C@@H](O)[C@@H]2[C@@H]3C(=O)N(CC)C(=O)[C@@H]3CC[C@@H]12`, the composite z-score is 0.707.

`CC(C)NC(=O)[C@@]1(c2ccc([N+](=O)[O-])cc2)CC(=O)N(CC23CC4CC(CC(C4)C2)C3)[C@@H]1c1ccc(CO)cc1I` gave a composite z-score of 1.14.

On to `COC(=O)C1(C)C=C2C(=C(c3ccccc3)C(=O)C2C)CN1` (stereo unspecified), for which the composite z-score is 0.0147.

Take `O=C1[C@H]2[C@H]3[C@H](O)[C@H](O)CC(=NO[C@@H]4O[C@H](CO)[C@@H](O)[C@H](O)[C@H]4O)[C@@H]3CC[C@H]2C(=O)N1Cc1ccccc1`: the composite z-score is -0.623.

With `CCOC(=O)CCN1C(=O)[C@H]2[C@H]3[C@H](O)C=CC(=O)[C@@H]3CC[C@H]2C1=O`, the composite z-score was determined as 0.621.

`Cc1cc2c(nc1C)CCCN2CC(C)ON=C1[C@H]2CCn3c(=O)n(-c4ccccc4)c(=O)n3[C@H]2[C@H](O)[C@@H]2O[C@H]12` (stereo partly specified) gave a composite z-score of 0.304.

`CCCCc1nc2c(c3c1C[C@H](C)OC3)CN(CCC(C)C)CC2` showed a composite z-score of 1.13.

For a further experiment, the target named is Focal adhesion kinase 1 (Homo sapiens) (UniProt Q05397). Put plainly: PTK2 protein binding on printed compound slides – biochemical, small-molecule microarray, 635/667 nm fluorescence, BSA, DTT, primary screen (AID 1130).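 Note: composite of spot emission at 667 nm and signal to noise over triplicate slides.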 The conditions noted are these: 635 nm fluorescence, higher = more signal.
Chain of Focal adhesion kinase 1 (Homo sapiens) (Q05397 whole entry, looked up): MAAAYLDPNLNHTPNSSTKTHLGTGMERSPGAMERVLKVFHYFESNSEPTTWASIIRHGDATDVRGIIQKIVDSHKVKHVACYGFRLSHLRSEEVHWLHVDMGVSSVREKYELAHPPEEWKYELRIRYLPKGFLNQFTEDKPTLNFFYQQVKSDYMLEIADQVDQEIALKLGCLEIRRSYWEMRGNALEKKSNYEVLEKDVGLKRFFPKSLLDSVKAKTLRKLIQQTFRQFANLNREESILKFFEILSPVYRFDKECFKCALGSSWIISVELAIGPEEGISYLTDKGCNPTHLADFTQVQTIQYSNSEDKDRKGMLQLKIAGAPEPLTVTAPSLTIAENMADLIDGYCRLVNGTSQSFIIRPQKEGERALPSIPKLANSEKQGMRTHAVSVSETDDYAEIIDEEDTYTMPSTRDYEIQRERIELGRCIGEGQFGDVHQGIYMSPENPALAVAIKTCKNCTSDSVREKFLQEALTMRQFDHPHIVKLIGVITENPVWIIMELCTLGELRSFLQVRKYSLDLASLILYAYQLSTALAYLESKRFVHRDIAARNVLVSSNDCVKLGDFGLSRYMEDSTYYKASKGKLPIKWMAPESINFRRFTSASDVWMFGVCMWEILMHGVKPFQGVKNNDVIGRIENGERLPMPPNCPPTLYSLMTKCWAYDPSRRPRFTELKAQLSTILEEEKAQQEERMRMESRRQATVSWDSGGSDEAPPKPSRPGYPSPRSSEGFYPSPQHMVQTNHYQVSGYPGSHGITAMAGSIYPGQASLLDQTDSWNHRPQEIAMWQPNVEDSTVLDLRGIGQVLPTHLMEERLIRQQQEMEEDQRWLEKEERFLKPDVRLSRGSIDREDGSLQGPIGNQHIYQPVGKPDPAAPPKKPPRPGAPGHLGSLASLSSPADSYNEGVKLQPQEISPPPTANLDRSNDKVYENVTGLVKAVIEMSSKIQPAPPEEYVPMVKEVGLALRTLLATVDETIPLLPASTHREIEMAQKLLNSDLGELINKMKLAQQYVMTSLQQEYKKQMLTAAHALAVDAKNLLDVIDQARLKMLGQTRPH
Turning to `CC(=O)OC[C@H]1O[C@@H](ON=C[C@@H](C)[C@H](OCc2ccccc2)C(C)C)[C@H](OC(C)=O)[C@@H](OC(C)=O)[C@@H]1OC(C)=O`, the composite z-score was -0.0838.

With `CN1C(=O)C2C=CC(C(O)C(c3ccccc3)c3ccccc3)N(NC(=O)OC(C)(C)C)C2C1=O` (stereo unspecified), the composite z-score stood at 0.666.

With `COC(=O)C1=C(C)N(Cc2ccccc2)[C@]23O[C@](C(=O)OC)(C(=O)N2[C@@H]1c1ccccc1)[C@H]1CCOC(=O)[C@H]13`, the composite z-score was found to be 0.149.

Turning to `C=C(CCCC)C(=O)CC[C@@H](OC(C)=O)c1cccc(OCCO)c1`, the composite z-score was -0.0296.

Turning to `CO[C@@H]1COC(=O)CC=C[C@@H](C)[C@@H]2C=C[C@@H](O)[C@@H](COC(=O)CC=C[C@H]1C)O2`, the composite z-score was -0.0662.

Consider `COC(=O)[C@@]1(Cc2ccccc2)[C@H]2c3cc(C(=O)N4CCCC4)n(Cc4ccccn4)c3C[C@H]2CN1C(=O)c1ccccc1`, for which the composite z-score is 0.846.

`CCOC(=O)NN=C1C[C@@H](O)[C@@H](O)[C@@H]2[C@@H]3C(=O)N(C(C)(C)C)C(=O)[C@@H]3CC[C@@H]12`: the composite z-score came out at 0.291.

Take `C=CCN1C(=O)[C@]2(O[C@H](CCn3cc(CCO)nn3)[C@@H]([Si](C)(C)c3ccc(OC)cc3)[C@@H]2C)c2cc(N3CCOC3=O)ccc21`: the composite z-score was determined as 0.469.

The compound `CCOc1ccc(N2C(=O)/C(=C/C=C/c3ccccc3OC)S(=O)(=O)C2c2cccc([N+](=O)[O-])c2)cc1` (stereo unspecified) yielded a composite z-score of 0.0604.

As for `O[C@@H](Cc1ccccc1)[C@H]1C2C=CCCC(c3ccccc3)=C2CN1Cc1cccc(Cl)c1` (stereo partly specified), the composite z-score was -0.0839.

The compound `CO[C@H]1O[C@H](CO)[C@@H](OC(=O)Nc2ccc(C#N)cc2)[C@H](OC(=O)c2cc3ccccc3[nH]2)[C@H]1OC(=O)c1cc2ccccc2[nH]1` displayed a composite z-score of 0.831.

Turning to `Cc1ccc(S(=O)(=O)N[C@@H]2COC(=O)[C@H](C)COC(=O)CC=C[C@H]2C)cc1`, the composite z-score was -0.232.

`C=CC[C@@H]1C=C[C@H](ON=C2c3cc(OC)ccc3O[C@H](c3cccc(OC)c3)[C@H]2O)[C@@H](CO)O1` displayed a composite z-score of 0.374.

`C=CCC(OC(C)=O)[C@@H]1[C@@H](N(Cc2cc3ccccc3o2)C(=O)Cc2ccc(F)cc2)c2cc(OCCCO)ccc2N1C(=O)Cc1ccc(OC)cc1` (stereo partly specified): the composite z-score is -0.0602.

In turn, `CCOC(=O)[C@H](CC(C)C)NC(=O)CCC1CC(OC(=O)NCCc2ccc(F)cc2)CC2(CCCC(COC(=O)NCc3ccccc3)O2)O1` (stereo partly specified) registered a composite z-score of 0.212.

In the case of `O=C1[C@H]2[C@H]3[C@H](O)[C@H](O)CC(=NOC[C@@H](O)COCc4ccco4)[C@H]3CC[C@H]2C(=O)N1Cc1ccc2c(c1)OCO2`, the composite z-score is -0.237.

With `CC(CCC(=O)OC[C@H]1O[C@H](C#Cc2ccccc2)C=C[C@@H]1Oc1ccc(C)cc1)=NOC[C@@H](O)[C@H]1O[C@@H]2OC(C)(C)O[C@@H]2[C@H]1O`, the composite z-score stood at 0.0116.

As for `CC(C)(C)N1CC=CC23O[C@@H]4C=CCCOC(=O)C4[C@H]2C(=O)N(CCCCCO)[C@@H]3C1=O` (stereo partly specified), the composite z-score was -0.441.

Take `CCc1cc2c(nc1CC)CCN(CCC(C)=NO[C@@H](C)c1cc(-c3c(C)cc(C)cc3C)no1)C2`: the composite z-score is -0.0159.

In the case of `CC(C)CON=C1C[C@@H](O)[C@@H](O)[C@@H]2[C@@H]3C(=O)N(Cc4ccccc4)C(=O)[C@@H]3CC[C@@H]12`, the composite z-score is 0.528.

As to `COCCCNC(=O)[C@@]1(C)c2ccccc2C(=O)N(Cc2ccc(OC(F)(F)F)cc2)[C@H]1c1ccc(CO)cc1`, the composite z-score is -0.253.

For the compound `O=C1C2=CC[C@H]3C(=O)N(Cc4ccc5c(c4)OCO5)C(=O)[C@H]3[C@H]2[C@H](O)[C@@H]2O[C@H]12`, the composite z-score was determined as 0.009.

The compound `COc1ccc(O[C@H]2C=C[C@@H](c3ccccc3)O[C@@H]2COC(=O)CCC(C)=NOC(C)CN2CCCCc3nc(C)c(C)cc32)cc1` (stereo partly specified) gave a composite z-score of 0.214.

The compound `CC(CCN1CCCCc2nc(C)c(C)cc21)=NOC(C)CN1CCCCc2nc(C)c(C)cc21` (stereo unspecified) showed a composite z-score of 0.332.

For the compound `O=C1[C@H]2[C@H]3[C@H](O)[C@H](O)CC(=NOCc4ccccc4)[C@@H]3CC[C@H]2C(=O)N1C1CCCCC1`, the composite z-score was 0.179.

`COc1ccc([Si](C)(C)[C@@H]2[C@@H](CCO)O[C@]3(C(=O)N(Cc4ccc(NC(C)=O)cc4)c4ccccc43)[C@H]2C)cc1` showed a composite z-score of 0.11.

With `Cc1cc2c(c(=O)o1)[C@H](O)[C@H]1O[C@H]1C2=O`, the composite z-score is -0.21.

Take `O=C1[C@H]2[C@H]3[C@H](O)[C@H](O)CC(=NOC[C@@H](O)COCc4ccco4)[C@H]3CC[C@H]2C(=O)N1C1CCCCC1`: the composite z-score was -0.329.

The compound `[N-]=[N+]=Nc1ccccc1C[C@@]1(C(N)=O)N=C(c2ccc(OCCCO)cc2)O[C@@H]1c1ccccc1` displayed a composite z-score of 0.645.

The compound `CCOC(=O)NN=C1C[C@@H](O)[C@@H](O)[C@@H]2[C@@H]3C(=O)N(CC)C(=O)[C@@H]3CC[C@@H]12` gave a composite z-score of 0.25.

Compound `CC(C)NC(=O)[C@@]1(c2ccc([N+](=O)[O-])cc2)CC(=O)N(CC23CC4CC(CC(C4)C2)C3)[C@@H]1c1ccc(CO)cc1I` gave a composite z-score of 0.457.

`COC(=O)C1(C)C=C2C(=C(c3ccccc3)C(=O)C2C)CN1` (stereo unspecified) had a composite z-score of 0.0183.

With `O=C1[C@H]2[C@H]3[C@H](O)[C@H](O)CC(=NO[C@@H]4O[C@H](CO)[C@@H](O)[C@H](O)[C@H]4O)[C@@H]3CC[C@H]2C(=O)N1Cc1ccccc1`, the composite z-score worked out at 0.593.

The compound `CCOC(=O)CCN1C(=O)[C@H]2[C@H]3[C@H](O)C=CC(=O)[C@@H]3CC[C@H]2C1=O` displayed a composite z-score of 0.122.

Consider `Cc1cc2c(nc1C)CCCN2CC(C)ON=C1[C@H]2CCn3c(=O)n(-c4ccccc4)c(=O)n3[C@H]2[C@H](O)[C@@H]2O[C@H]12` (stereo partly specified), for which the composite z-score is 0.515.

As to `CCCCc1nc2c(c3c1C[C@H](C)OC3)CN(CCC(C)C)CC2`, the composite z-score was found to be 0.0171.

(Values after PubChem BioAssay.)
